From PubChem BioAssay AID602438 (Sanford-Burnham Center for Chemical Genomics, 2012) come the findings set out here.

Each structure is given as a SMILES string. Several values for one entry are separate records, joined by “and”; a condition that tells them apart may be missing. Identical values can stand only once. About 3,100 (0.86%) of roughly 360,000 compounds were called active.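 The calls were made as follows: active = inhibition or corrected inhibition above about 18%, plus a signal ratio from 0.5 to 1.5 (limit read from the data, passing the limit was not always enough); inactive = the rest.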 The sample as a whole holds a higher share of actives than the screen did.

Sequence of Neuropilin-1 (Homo sapiens) (O14786 whole entry, looked up): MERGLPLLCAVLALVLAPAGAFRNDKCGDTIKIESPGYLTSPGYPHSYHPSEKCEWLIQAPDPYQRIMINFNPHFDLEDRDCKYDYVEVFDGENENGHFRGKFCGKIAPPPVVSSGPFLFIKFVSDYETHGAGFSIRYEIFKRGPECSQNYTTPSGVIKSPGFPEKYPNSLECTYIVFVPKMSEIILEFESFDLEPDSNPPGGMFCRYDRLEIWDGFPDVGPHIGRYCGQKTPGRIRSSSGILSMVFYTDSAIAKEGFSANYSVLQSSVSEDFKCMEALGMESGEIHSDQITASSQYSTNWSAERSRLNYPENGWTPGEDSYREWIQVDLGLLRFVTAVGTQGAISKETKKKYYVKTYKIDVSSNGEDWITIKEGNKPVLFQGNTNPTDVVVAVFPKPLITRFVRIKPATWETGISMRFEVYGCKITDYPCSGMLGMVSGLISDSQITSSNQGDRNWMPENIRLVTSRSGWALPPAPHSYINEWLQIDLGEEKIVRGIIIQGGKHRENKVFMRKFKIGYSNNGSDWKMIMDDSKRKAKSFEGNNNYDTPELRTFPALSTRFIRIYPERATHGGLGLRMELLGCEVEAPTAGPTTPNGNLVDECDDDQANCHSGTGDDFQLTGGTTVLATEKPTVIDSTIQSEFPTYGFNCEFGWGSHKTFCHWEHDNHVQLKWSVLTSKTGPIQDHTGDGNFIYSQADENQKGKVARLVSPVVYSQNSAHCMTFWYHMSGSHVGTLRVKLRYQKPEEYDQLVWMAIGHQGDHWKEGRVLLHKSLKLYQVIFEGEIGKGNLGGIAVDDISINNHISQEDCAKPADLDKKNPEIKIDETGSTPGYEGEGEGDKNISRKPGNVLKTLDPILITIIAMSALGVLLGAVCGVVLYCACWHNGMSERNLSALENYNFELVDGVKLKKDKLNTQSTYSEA

This assay has as its target Neuropilin-1 (Homo sapiens) (UniProt O14786). Put plainly: NRP-1/CendR peptide interaction modulators – biochemical, fluorescence polarization, uHTS, primary screen (AID 602438). To be noted: FAM-RPARPAR peptide binding to NRP-1, fluorescence polarization; at 25 µM; hits give high values. A general note: Polarisation of emitted light reports the rotation of a fluorescent probe.
As usually defined, the inhibition is the drop in the measured response relative to a control, in per cent. Regarding `COc1cc(/C=C/C(=O)OCC(=O)Nc2cccc(Oc3ccccc3)c2)ccc1O`, the inhibition is -3.6% (inactive). Then `Cc1ccc(C(=O)N/N=C\c2cc(Br)c(Br)o2)cn1`, with 28.3% (active); and `O=C(CCl)NNc1cccc(Cl)n1`, with 5.6% (inactive); and `Cc1cccc(C)c1NC(=O)CS(=O)CC(=O)N1CCN(c2ccccc2)CC1` (stereo unspecified), with 16% (inactive). Take `COc1ccccc1C(=O)COC(=O)CNS(=O)(=O)c1ccc(NC(C)=O)cc1`: the inhibition is 5.5% (inactive). Then `CCOC(=O)Cc1ncccc1C(=O)Nc1ccc(OC(F)(F)F)cc1`, with 29.7% (active); and `CC1(C)SC2C(NC(=O)COc3ccccc3)C(=O)N2C1C(=O)O` (stereo unspecified), with -22.6% (inactive) and -10.8% (inactive). Then `O=C1c2ccccc2C(O)N1Cc1ccccc1` (stereo unspecified), with -0.3% (inactive); and `COC(=O)C(Cc1c[nH]c2ccccc12)NC(=O)CCNC(=O)c1ccco1` (stereo unspecified), with 22.2% (active); and `COC(C[C@@H](O)C[C@@H](O)[C@H](C)OCc1ccccc1)OC`, with 17.1% (inactive). For `O=C1CCC(Cc2ccccc2)N1` (stereo unspecified), the inhibition is -7% (inactive).

For the molecule `O=C(Nc1ccccc1C(=O)NCC1CCCO1)c1ccccc1F` (stereo unspecified), the inhibition was 20.7% (inactive). For `Cc1ccc(CN2CCCOCCS2(=O)=O)cc1`, the inhibition is 4% (inactive). Then `CCc1nc2c(OCc3ccc(C(F)(F)F)cc3)cccn2c1N(C)C(=O)CC(C)C`, with 22.7% (active). Then `Cc1ccc(-n2c(SCC(=O)NCc3ccc4c(c3)OCO4)nnc2-c2cccnc2)c(C)c1`, with 8.7% (inactive).

For the molecule `Cc1nc2ccc(C(=O)O)cc2[nH]1`, the inhibition is 24.6% (active). Turning to `CCOc1c2ccc(C(=O)NC3CCCc4ccccc43)cc2nn1CC` (stereo unspecified), the inhibition is 22.9% (active). Then `O=C(NCCN1CCOCC1)c1ccccc1N1C(=O)[C@@H]2Cc3c([nH]c4ccccc34)C(c3cccc(Cl)c3)N2C1=O` (stereo partly specified), with -5.5% (inactive); and `CCN(CC(=O)N1CCCC1)S(=O)(=O)c1ccc(F)cc1`, with 9.2% (inactive); and `CCCc1ccc(S(=O)(=O)N2CCN(C(=O)c3cc(C)on3)CC2)cc1`, with 1.7% (inactive). With `CC(Oc1cc2oc(=O)c3c(c2cc1Cl)CCCC3)C(=O)NCc1ccncc1` (stereo unspecified), the inhibition is -1.5% (inactive). Then `CC1(C)C/C(=C(/C#N)C(N)=O)CCO1`, with 51% (active); and `COc1ncnc2c1ncn2CCCNCCN1CCOCC1`, with 1% (inactive); and `CC(C)Cc1nc(Nc2ccc(S(=O)(=O)N3CCCC3)cc2)c2nnn(Cc3ccccc3)c2n1`, with -9.8% (inactive).

Take `CCc1nc2c(OCc3ccc(C(=O)OC)cc3)cccn2c1N(C)C(=O)C(C)C`: the inhibition is 13.8% (inactive). As to `O=C(CSc1nnc(-c2cccs2)n1Cc1ccco1)c1ccc2c(c1)OCO2`, the inhibition is 37.5% (active).

With `O=C1/C(=C/c2cccs2)CCC1C1CCCC1` (stereo unspecified), the inhibition was 2.8% (inactive).

For `O=C1OC(Cc2ccccc2)C(c2ccccc2)C1=O` (stereo unspecified), the inhibition is 24.2% (active). Then `O=C1NC[C@@H](c2ccccc2)OC(=O)[C@H](Cc2ccc(F)cc2)CC/C=C/C[C@H]1CC(=O)N(CCO)Cc1ccccc1`, with 23.4% (active).

As to `CCOC(=O)c1ccc2[nH]c3c(c2c1)CCCC3NC=O` (stereo unspecified), the inhibition is -0.5% (inactive). Then `O=C(c1cccc(F)c1)N1CCN(c2ccc([N+](=O)[O-])c(N3CCCCC3)c2)CC1`, with 44.3% (active); and `Cc1ccc(S(=O)(=O)C2C(=O)NC3(C)CC2c2ccccc2O3)cc1` (stereo unspecified), with -9.3% (inactive); and `CCOc1ccc(N(CC(=O)NCCOc2ccccc2OC)S(=O)(=O)c2ccccc2)cc1`, with -4.4% (inactive).

Turning to `Cc1cc(C)nc(NC(=O)/C=C/c2ccc(Cl)cc2)n1`, the inhibition is 6.6% (inactive). Then `Cc1ccc(CC2CC(=O)N(c3nc(C)cc(C)n3)C2=O)cc1` (stereo unspecified), with 13.2% (inactive). Then `CC(=O)NC(Cc1c[nH]c2ccccc12)C(=O)NCCc1ccccc1` (stereo unspecified), with 6.7% (inactive); and `COc1ccc(-c2c(C)cc3oc(=O)cc(-c4ccccc4)c3c2C)cc1C=O`, with 34.1% (active); and `Cc1ccc(CNS(=O)(=O)c2ccc3c(c2)N(C)CCO3)cc1`, with -8.8% (inactive).

On to `O=C(CNCc1ccco1)Nc1cc(S(=O)(=O)N2CCOCC2)ccc1N1CCCC1`, for which the inhibition was 7.8% (inactive). In the case of `COC(=O)Cc1ccc(OCC(=O)Nc2ccc(OC(F)(F)F)cc2)cc1`, the inhibition was 1.7% (inactive).

With `C=CCOc1cccc(CNn2cn[nH]c2=S)c1`, the inhibition is -0.4% (inactive). For the molecule `COCCNC(=O)C1CCCN(Cc2ccccc2Cl)CC1` (stereo unspecified), the inhibition was 2% (inactive).

Regarding `O=C(N/N=C/c1ccco1)c1csc2c1CCCC2`, the inhibition was 26.9% (active).

On to `COc1ccc(COC(=O)c2ccc(Cl)c(S(=O)(=O)N3CCOCC3)c2)cc1F`, for which the inhibition is -7.6% (inactive). Then `O=C(OCc1ccc([N+](=O)[O-])cc1)C1CC(=O)N(Cc2ccccc2Cl)C1` (stereo unspecified), with -11.4% (inactive); and `Cc1cc(Cl)c2oc(C(=O)NC(C)c3ccncn3)c(C)c2c1` (stereo unspecified), with 1.3% (inactive); and `O=[N+]([O-])c1ccc(N2CCN(c3ccc(O)cc3)CC2)c(Cl)c1`, with -3.9% (inactive).

As to `O=C(O)c1ccc(NS(=O)(=O)c2ccc3c(c2)C(=O)c2cc(S(=O)(=O)Nc4ccc(C(=O)O)cc4)ccc2-3)cc1`, the inhibition was -59.7% (inactive). Then `C[C@@H]1CN([C@H](C)CO)C(=O)CCCn2cc(nn2)CO[C@H]1CN(C)S(C)(=O)=O`, with -4.3% (inactive); and `CCOc1ccc(-n2c(SC(C)C(=O)OC)nc3c(c2=O)SCC3)cc1` (stereo unspecified), with -5.4% (inactive); and `COc1ccc(Cl)cc1S(=O)(=O)N1CCN(CC(=O)C(C)(C)C)CC1`, with 21.7% (active). Turning to `O=C(CSc1nnc(-c2cnccn2)n1Cc1ccco1)c1ccc(Cl)c(Cl)c1`, the inhibition was 3.3% (inactive). Then `Cc1csc(=O)n1CCC(=O)OCC(=O)NNC(=O)c1ccc(Br)cc1`, with -1.9% (inactive); and `CC(C)Sc1nc(N)nc2c1ncn2C1OC(CO)C(O)C1O` (stereo unspecified), with -1.6% (inactive). Then `CC1Cc2ccccc2N1CC(=O)Nc1ccc(S(N)(=O)=O)cc1` (stereo unspecified), with 3.7% (inactive); and `CC(=O)NCC(=O)N(C)C(C(=O)Nc1ccc2c(c1)OCCO2)c1ccccc1` (stereo unspecified), with -6% (inactive). Then `CCOC(=O)c1[nH]c2ccc(C)cc2c1N=C(C)N(C)C`, with 28.1% (active).

With `COCCN(C(=O)COC(=O)Cc1cccc(OC)c1)c1c(N)n(Cc2ccccc2)c(=O)[nH]c1=O`, the inhibition is 3.8% (inactive).

`COC(C[C@@H](O)C[C@H](O)[C@H](C)OCc1ccccc1)OC`: the inhibition was -8.8% (inactive). Then `CC1(c2cccc(Br)c2)NC(=O)N(CC(=O)NCCC2=CCCCC2)C1=O` (stereo unspecified), with 6.7% (inactive); and `CCOC(=O)C1=CCC(c2ccc(F)cc2)N(S(=O)(=O)c2ccc(C)cc2)C1` (stereo unspecified), with 19.9% (active); and `CCCN(CCC)S(=O)(=O)c1ccc(C(=O)NNC(=O)c2cc(OC)c(OC)c(OC)c2)cc1`, with -2.3% (inactive). Then `COc1ccccc1C(=O)COC(=O)CSCC(=O)Nc1cc(C)on1`, with -0.2% (inactive); and `O=C(OCc1ccccc1)N1CCC2CC1c1cc(N3CCN(S(=O)(=O)c4cc(Cl)cc(Cl)c4)CC3)ccc12` (stereo unspecified), with 7.8% (inactive).

As for `COCCOC(=O)C1=C(C)Nc2nc(C)nn2C1c1ccccc1` (stereo unspecified), the inhibition is 36.8% (active).

As to `CC(NCCO)C(=O)C12CC3CC(CC(C3)C1)C2` (stereo unspecified), the inhibition was 6.1% (inactive). Consider `Cn1cccc1Cc1nnc(SCC(=O)NCc2ccc3c(c2)OCO3)n1CCc1ccccc1`, for which the inhibition is -7.4% (inactive). For the molecule `CN(C)CCCNC(=O)c1cc(C(=O)Cc2ccc(Cl)cc2)c[nH]1`, the inhibition is 3.7% (inactive).

As for `COc1cc(C2C(C(=O)c3sc(C)nc3C)=C(O)C(=O)N2CCN(C)C)cc(OC)c1OC` (stereo unspecified), the inhibition is 0.6% (inactive). Then `Cc1cc(N=CC2=C(O)CCCC2=O)no1`, with 10.1% (inactive).

As to `Cc1ccc(NC2CCCN(C(=O)CCc3cn[nH]c3)C2)cc1C` (stereo unspecified), the inhibition is 5.4% (inactive). Then `COc1cccc(CNC(=O)[C@@H]2CCCN2C(=O)[C@@H]2CCCN2C(=O)c2ccccc2)c1`, with -6.2% (inactive); and `Cc1cc(Nc2ccc(C)c(C)c2)n2ncnc2n1`, with 4.8% (inactive); and `O=C(NCc1ccccc1Cl)C1CCN(c2ncnc3c2nc2n3CCCCC2)CC1`, with 13.7% (inactive).

Turning to `CSCC[C@H](NC(=O)CCCn1nnc2ccccc2c1=O)C(=O)O`, the inhibition is -1.8% (inactive). Regarding `Cc1onc(-c2ccccc2)c1C(=O)N1CCN(S(=O)(=O)c2ccccc2C(F)(F)F)CC1`, the inhibition was -195% (inactive). Then `COc1ccc([N+](=O)[O-])cc1N(CC(O)Cn1nnc2ccccc21)S(=O)(=O)c1ccc(C)cc1` (stereo unspecified), with 7% (inactive); and `CCc1c(N=O)c(-c2ccccc2)n(O)[n+]1[O-]`, with 5.4% (inactive); and `CCOC(=O)N1CCN(C(=O)Cc2ccc(-n3c(=S)[nH]c4ccccc4c3=O)cc2)CC1`, with 2.6% (inactive).

Consider `CCOc1cnc(C(=O)NNC(=O)c2ccccc2Br)o1`, for which the inhibition is 6.1% (inactive). Then `CC1CC(C)CN(c2ccc(S(=O)(=O)N3CCOCC3)cc2)C1` (stereo unspecified), with 22.3% (active); and `COc1ccc(CNC(=O)C2CCN(S(C)(=O)=O)CC2)cc1`, with -11.1% (inactive); and `Cc1ccc([C@@H]2CC=C(C(=O)O)[C@H](c3cccc(Cl)c3)N2S(=O)(=O)c2ccc(C)cc2)cc1`, with -10.9% (inactive). Consider `Cc1ccc(N(C(=O)CNC(=O)c2ccco2)C(C(=O)NC2CCCC2)c2ccncc2)cc1` (stereo unspecified), for which the inhibition was 18.5% (active). Then `Cc1ccc(S(=O)(=O)N(C)c2ccc(OCC(=O)OCc3ccc(C#N)cc3)cc2)cc1`, with -6.5% (inactive).

Take `O=[N+]([O-])/C=C/c1ccc2c(ccn2Cc2ccccc2)c1`: the inhibition is -5.7% (inactive). Then `CCN(CC)C(=O)N1CCN(C(=O)c2ccc(C)cn2)CC1`, with 0.3% (inactive); and `Cc1ccc(C2NC(=S)NC3=C2N2CCC3CC2)cc1` (stereo unspecified), with 11.9% (inactive).

With `CCN(CC)C(=O)COc1coc(CN2CCN(Cc3ccccc3)CC2)cc1=O`, the inhibition is 0.6% (inactive). Then `c1ccc(CCC2=NCCn3cccc32)cc1`, with -28.1% (inactive) and -1.3% (inactive); and `CC[C@]12c3[nH]c4ccc(Cl)cc4c3CCN1C(=O)[C@@H](CC(=O)NCCCOC)C[C@@H]2C(=O)N1CCN(C(=O)c2ccco2)CC1`, with 0.7% (inactive).
